This note sets out measurements from PubChem BioAssay (NCATS).

Records with an inconclusive call do not appear. Entries that show only a call come without a potency. Calls of active or inactive are those of the source. Calls follow the shape of the dose curve; as a rule, active = well fitted inhibition curve with a large enough effect; inconclusive = small, poorly fitted or top-dose-only effect; inactive = flat fitted curve, though single readings scatter.

Chain of Ubiquitin carboxyl-terminal hydrolase 1 (Homo sapiens) (O94782 whole entry, looked up): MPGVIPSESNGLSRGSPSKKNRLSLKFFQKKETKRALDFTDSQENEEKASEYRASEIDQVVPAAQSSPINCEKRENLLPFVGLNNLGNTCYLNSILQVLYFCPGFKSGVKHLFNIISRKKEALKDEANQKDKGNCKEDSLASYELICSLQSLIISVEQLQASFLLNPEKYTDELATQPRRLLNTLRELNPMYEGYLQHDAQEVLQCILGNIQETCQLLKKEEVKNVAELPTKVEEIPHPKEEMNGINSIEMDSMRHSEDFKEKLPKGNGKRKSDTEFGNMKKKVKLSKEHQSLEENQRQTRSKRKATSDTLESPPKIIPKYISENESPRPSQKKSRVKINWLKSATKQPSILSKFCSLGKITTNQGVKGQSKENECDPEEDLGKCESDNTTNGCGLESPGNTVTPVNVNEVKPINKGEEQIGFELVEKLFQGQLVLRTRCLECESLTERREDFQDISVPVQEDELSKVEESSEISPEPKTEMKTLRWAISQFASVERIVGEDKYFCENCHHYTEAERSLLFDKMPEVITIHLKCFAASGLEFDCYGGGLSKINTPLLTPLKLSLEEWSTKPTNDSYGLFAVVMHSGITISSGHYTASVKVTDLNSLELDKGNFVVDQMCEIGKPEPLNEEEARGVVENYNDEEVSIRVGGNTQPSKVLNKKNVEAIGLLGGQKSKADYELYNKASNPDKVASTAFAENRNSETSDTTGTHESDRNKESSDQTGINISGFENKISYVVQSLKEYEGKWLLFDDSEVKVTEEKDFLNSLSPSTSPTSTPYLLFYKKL

For the assay, the target named is Ubiquitin carboxyl-terminal hydrolase 1 (Homo sapiens) (UniProt O94782). In words: Inhibitors of USP1/UAF1: Pilot qHTS (AID 504865).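 Also: rhodamine fluorescence freed from ubiquitin-rhodamine substrate followed over time; top concentration of the series differs between compounds; nearly all actives have a fitted effect of over 35% in size.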 The note with it: purified USP1/UAF1, Ub-rhodamine cleavage fluorescence; series mostly up to 114 µM. The procedure, abridged:
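1nM USP1/UAF1 + cpd, 15 min RT; start w/ Ub-Rho 150nM final; kinetic FL 480/540 nm, 6 reads q60 s. Buffer 50mM HEPES pH 7.8, 0.5mM EDTA, 1mM TCEP, 0.01% Tween-20, 0.1 mg/ml BSA.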
Background: In qHTS, concentration-response curves come from the screen itself.
In the case of `O=C(O)c1ccc(NC(=O)[C@H](Cc2ccc(O)cc2)NC(=O)c2ccccc2)cc1`, the Potency entry is “inactive”.
Regarding `Cc1cccc(C)c1NC(=O)NC1=CCCN1C`, the Potency result was “inactive”.
In the case of `CCCCCCCCCCCCCCCCCCCCCC(=O)Nc1ccn([C@@H]2O[C@H](CO)[C@@H](O)[C@@H]2O)c(=O)n1`, the Potency entry is “inactive”.
For the compound `OC1OC[C@@H](O)[C@H](O)[C@@H]1O` (some centres undefined), the Potency result was “inactive”.
As for `CCN(CC)CCC(=O)N1c2ccccc2Sc2ccc(Cl)cc21`, the entry is “inactive”; as for `[O]=[Bi][O]C(=O)[O][Bi]=[O]`, “inactive”.
As to `CC(C)[C@H](N)C(=O)OCC(CO)OCn1cnc2c(=O)[nH]c(N)nc21` (some centres undefined), the Potency result was “inactive”.
For `O=C(Nc1ccc(O)cc1)c1ccccc1O`, the Potency result is “inactive”.
As to `Cn1cc(NC(=O)c2cc(NC(=O)c3cc(NC=O)cn3C)cn2C)cc1C(=O)NCCC(=N)N`, the Potency entry was “inactive”.
For `CC(CNC(=O)c1cccnc1)NC(=O)c1cccnc1` (centres undefined), the Potency entry is “inactive”.
As to `C[C@]12CCC(=O)C[C@@H]1CC[C@@H]1[C@@H]2CC[C@]2(C)C=CC[C@@H]12`, the Potency entry is “inactive”.
To `CCCCCCCCCCCC(=O)N(CCO)CCO` belongs “inactive”.
As to `Cc1nc(NS(=O)(=O)c2ccc(N)cc2)nc(C)c1Br`, the Potency entry was “inactive”.
With `CC(O)CN(C)C` (centres undefined), the Potency result was “inactive”.
In the case of `CC1CCC(NC(=O)N(CCCl)N=O)CC1` (centres undefined), the Potency entry was “inactive”.
Take `CC(C)=CCC/C(C)=C/CC/C(C)=C/CC/C=C(\C)CC/C=C(\C)CCC=C(C)C`: the Potency entry was “inactive”.
In the case of `CCN(CC)CCOC(=O)c1cccnc1`, the Potency entry is “inactive”.
In the case of `O=C(O[C@H]1CN2CCC1CC2)N1CCc2ccccc2[C@@H]1c1ccccc1`, the Potency result was “inactive”.
With `COC1=C(OC)C(=O)C(C/C=C(\C)CC/C=C(\C)CC/C=C(\C)CC/C=C(\C)CC/C=C(\C)CC/C=C(\C)CC/C=C(\C)CC/C=C(\C)CC/C=C(\C)CCC=C(C)C)=C(C)C1=O`, the Potency result was “inactive”.
